Consider 15 targets from the supplement of paper PMC6411743.

Compound in the assay: Nc1ncnc2c1ncn2[C@@H]1O[C@H](COP(=O)(O)OP(=O)(O)NP(=O)(O)O)[C@@H](O)[C@H]1O [adenylyl imidodiphosphate]
Put plainly: NP40-soluble protein abundance relative to vehicle (solubility fold change) (ratio); higher = more soluble protein in presence of AMP-PNP. The procedure, abridged:
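Across three independent experiments, values are fold changes against the detergent-processed vehicle for each replicate, based on vsn-normalised intensities. The samples were Jurkat crude lysate treated with eight concentrations (0.1 to 10 mM) for 10 min at room temperature and then 3 min at 37 °C. Lysate was solubilised with 0.8% NP40 and benzonase, ultracentrifuged, and the supernatant analysed by TMT-labelled LC-MS/MS.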

± gives the standard deviation of the averaged measurements. Targets with the largest changes are over-represented here; the source holds about 6,200 in all.

UniProt Q96DA2, sequence (Q96DA2 whole entry): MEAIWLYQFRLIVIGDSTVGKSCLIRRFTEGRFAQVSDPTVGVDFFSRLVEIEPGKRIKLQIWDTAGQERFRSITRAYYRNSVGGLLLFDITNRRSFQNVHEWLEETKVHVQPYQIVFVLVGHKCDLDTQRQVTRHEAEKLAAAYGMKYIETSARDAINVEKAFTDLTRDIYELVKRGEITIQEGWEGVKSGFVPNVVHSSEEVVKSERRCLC
UniProt Q9P2N5, sequence (Q9P2N5 whole entry): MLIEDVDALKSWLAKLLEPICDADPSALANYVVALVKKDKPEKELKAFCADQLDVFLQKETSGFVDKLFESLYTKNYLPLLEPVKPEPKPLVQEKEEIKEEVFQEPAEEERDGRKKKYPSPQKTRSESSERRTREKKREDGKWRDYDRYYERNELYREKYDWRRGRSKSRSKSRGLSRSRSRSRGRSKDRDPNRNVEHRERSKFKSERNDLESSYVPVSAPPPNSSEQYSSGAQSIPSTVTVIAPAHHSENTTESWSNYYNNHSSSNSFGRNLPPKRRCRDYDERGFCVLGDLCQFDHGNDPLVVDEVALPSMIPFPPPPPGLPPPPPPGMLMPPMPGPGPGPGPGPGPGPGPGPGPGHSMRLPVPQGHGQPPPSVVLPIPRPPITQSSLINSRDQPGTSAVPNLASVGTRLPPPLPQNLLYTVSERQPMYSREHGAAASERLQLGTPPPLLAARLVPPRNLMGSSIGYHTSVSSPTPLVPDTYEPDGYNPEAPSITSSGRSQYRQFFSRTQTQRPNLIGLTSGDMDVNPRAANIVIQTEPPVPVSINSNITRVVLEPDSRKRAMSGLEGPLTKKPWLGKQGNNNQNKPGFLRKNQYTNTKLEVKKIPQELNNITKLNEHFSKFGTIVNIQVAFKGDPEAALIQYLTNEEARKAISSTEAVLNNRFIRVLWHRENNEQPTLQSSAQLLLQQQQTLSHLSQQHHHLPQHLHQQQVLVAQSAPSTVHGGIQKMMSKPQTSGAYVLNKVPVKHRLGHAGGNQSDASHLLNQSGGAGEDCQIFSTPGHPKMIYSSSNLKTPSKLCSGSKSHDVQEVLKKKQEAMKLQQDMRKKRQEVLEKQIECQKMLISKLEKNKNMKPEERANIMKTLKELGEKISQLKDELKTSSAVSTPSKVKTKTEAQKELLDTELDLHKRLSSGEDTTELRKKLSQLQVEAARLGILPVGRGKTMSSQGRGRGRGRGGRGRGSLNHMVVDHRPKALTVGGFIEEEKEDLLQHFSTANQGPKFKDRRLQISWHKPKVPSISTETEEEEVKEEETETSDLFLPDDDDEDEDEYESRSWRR
UniProt Q9ULX3, sequence (Q9ULX3 whole entry): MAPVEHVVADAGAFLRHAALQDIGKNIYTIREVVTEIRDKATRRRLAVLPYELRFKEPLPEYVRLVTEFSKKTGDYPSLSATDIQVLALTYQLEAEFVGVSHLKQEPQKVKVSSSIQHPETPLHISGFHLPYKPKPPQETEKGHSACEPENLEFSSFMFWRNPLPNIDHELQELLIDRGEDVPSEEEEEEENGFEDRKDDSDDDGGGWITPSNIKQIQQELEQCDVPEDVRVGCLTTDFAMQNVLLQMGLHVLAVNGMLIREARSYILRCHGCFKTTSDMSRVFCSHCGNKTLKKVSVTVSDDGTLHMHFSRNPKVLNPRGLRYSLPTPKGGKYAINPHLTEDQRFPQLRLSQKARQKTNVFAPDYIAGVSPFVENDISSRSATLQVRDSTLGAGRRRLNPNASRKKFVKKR
UniProt Q9NR30, sequence (Q9NR30 whole entry): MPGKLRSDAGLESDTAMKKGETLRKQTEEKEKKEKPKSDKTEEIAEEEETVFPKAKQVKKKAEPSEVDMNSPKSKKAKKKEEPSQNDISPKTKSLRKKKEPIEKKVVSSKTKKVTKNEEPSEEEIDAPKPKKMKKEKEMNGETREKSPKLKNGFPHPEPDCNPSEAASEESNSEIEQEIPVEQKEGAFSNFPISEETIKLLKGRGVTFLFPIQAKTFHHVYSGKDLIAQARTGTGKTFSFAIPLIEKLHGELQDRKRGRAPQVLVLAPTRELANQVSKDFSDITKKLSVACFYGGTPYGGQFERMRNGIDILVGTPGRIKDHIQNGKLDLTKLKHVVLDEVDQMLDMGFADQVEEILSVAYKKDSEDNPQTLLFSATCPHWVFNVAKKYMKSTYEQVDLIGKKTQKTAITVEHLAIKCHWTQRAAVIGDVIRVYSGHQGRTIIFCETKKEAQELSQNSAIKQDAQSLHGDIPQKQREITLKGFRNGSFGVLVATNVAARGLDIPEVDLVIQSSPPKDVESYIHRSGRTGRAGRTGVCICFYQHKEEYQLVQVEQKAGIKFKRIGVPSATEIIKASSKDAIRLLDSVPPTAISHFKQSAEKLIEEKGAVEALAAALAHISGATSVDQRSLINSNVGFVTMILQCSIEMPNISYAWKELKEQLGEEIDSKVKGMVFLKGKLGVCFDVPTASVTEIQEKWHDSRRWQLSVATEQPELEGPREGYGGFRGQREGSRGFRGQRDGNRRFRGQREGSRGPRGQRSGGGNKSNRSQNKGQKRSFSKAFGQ
UniProt Q9BVW5, sequence (Q9BVW5 whole entry): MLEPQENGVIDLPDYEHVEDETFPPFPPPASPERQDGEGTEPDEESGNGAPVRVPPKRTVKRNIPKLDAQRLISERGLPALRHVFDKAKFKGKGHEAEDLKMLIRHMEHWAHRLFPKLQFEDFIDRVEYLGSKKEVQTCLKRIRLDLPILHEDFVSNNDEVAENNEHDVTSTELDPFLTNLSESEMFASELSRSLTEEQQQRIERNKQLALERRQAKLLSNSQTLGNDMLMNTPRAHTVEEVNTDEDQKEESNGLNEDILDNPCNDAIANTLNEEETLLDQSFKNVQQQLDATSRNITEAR
UniProt Q9H9E1, sequence (Q9H9E1 whole entry): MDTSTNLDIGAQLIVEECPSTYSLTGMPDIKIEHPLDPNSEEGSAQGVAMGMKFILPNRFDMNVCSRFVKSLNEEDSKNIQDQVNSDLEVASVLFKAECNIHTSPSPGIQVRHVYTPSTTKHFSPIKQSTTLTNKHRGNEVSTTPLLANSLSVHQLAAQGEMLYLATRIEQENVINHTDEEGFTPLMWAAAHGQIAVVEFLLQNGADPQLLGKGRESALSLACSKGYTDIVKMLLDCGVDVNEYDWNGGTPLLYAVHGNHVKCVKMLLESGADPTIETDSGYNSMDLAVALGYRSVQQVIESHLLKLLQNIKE
UniProt Q9H2H8, sequence (Q9H2H8 whole entry, one chain of several): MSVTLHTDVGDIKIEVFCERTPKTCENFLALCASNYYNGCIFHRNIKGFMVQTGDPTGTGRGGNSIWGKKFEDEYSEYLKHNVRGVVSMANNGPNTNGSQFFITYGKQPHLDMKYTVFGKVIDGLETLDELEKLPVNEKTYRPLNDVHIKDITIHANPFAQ
UniProt Q9BPW8, sequence (Q9BPW8 whole entry): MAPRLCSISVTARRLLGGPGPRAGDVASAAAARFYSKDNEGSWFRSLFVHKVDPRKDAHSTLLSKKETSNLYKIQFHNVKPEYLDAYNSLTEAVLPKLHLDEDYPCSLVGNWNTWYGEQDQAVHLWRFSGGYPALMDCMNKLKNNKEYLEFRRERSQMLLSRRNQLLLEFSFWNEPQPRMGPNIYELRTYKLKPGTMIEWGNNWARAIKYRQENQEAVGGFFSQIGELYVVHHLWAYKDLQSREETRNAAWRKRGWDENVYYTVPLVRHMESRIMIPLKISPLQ
UniProt Q9NXR1, sequence (Q9NXR1 whole entry, one chain of several): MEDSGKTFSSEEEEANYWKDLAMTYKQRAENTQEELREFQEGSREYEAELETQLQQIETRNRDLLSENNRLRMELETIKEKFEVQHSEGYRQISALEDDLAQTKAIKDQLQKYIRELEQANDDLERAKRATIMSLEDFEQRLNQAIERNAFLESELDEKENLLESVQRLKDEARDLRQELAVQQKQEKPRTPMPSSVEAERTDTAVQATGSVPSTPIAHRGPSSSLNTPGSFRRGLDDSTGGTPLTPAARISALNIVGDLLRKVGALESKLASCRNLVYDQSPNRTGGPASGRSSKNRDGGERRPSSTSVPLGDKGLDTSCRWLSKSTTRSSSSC
UniProt Q9UGJ1, sequence (Q9UGJ1 whole entry, one chain of several): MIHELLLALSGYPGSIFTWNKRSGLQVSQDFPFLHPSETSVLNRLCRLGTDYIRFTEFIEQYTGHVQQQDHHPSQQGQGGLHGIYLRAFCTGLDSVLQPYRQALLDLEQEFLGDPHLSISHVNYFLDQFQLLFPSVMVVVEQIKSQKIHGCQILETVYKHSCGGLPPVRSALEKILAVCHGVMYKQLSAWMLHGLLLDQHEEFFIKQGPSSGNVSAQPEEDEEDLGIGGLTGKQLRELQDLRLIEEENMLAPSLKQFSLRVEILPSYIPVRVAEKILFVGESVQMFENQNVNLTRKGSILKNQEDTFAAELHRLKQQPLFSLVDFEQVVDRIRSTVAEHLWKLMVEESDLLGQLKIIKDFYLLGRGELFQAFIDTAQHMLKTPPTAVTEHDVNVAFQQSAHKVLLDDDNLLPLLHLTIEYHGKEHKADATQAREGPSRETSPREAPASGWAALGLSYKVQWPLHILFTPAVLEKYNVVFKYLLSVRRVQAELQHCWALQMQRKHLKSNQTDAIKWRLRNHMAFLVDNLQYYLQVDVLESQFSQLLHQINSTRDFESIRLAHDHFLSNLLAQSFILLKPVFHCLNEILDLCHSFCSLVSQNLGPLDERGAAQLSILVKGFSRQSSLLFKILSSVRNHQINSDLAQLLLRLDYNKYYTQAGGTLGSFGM
UniProt Q9HC36, sequence (Q9HC36 whole entry): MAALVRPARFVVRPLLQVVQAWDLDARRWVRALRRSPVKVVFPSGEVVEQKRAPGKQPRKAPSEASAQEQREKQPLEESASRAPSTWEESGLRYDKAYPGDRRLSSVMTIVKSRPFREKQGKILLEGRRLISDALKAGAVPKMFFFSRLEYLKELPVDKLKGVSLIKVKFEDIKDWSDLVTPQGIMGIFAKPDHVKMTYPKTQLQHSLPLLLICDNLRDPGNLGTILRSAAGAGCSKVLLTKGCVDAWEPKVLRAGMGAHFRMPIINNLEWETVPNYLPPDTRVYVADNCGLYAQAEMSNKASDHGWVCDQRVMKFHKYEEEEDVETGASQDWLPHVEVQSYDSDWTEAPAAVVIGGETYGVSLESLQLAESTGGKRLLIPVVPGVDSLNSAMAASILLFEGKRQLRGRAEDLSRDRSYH

Consider ANKRA2 (UniProt Q9H9E1), for which the NP40-soluble protein abundance (concentration: 1mM) was 0.912 ± 0.057; the NP40-soluble protein abundance (concentration: 2mM) was 0.91 ± 0.023; the NP40-soluble protein abundance (concentration: 4mM) stood at 0.911 ± 0.025; the NP40-soluble protein abundance (concentration: 6mM) came out at 0.97 ± 0.087; the NP40-soluble protein abundance (concentration: 8mM) is 0.99 ± 0.058; the NP40-soluble protein abundance (concentration: 10mM) stood at 0.963 ± 0.05.
As for UniProt Q9HC36, the NP40-soluble protein abundance (concentration: 1mM) is 1.05 ± 0.047; the NP40-soluble protein abundance (concentration: 2mM) was found to be 1.1 ± 0.088; the NP40-soluble protein abundance (concentration: 4mM) is 1.23 ± 0.12; the NP40-soluble protein abundance (concentration: 6mM) was determined as 1.37 ± 0.18; the NP40-soluble protein abundance (concentration: 8mM) amounted to 1.51 ± 0.22; the NP40-soluble protein abundance (concentration: 10mM) turned out to be 1.6 ± 0.28.
With NIPSNAP1 (UniProt Q9BPW8), the NP40-soluble protein abundance is, setting by setting: (concentration: 1mM) 0.94 ± 0.05; (concentration: 2mM) 0.873 ± 0.075; (concentration: 4mM) 0.943 ± 0.028; (concentration: 6mM) 0.954 ± 0.08; (concentration: 8mM) 1.02 ± 0.036; (concentration: 10mM) 0.948 ± 0.021.
For SIPA1 (UniProt Q96FS4), the NP40-soluble protein abundance is 1.01 ± 0.037 (concentration: 1mM); 1.013 ± 0.003 (concentration: 2mM); 1.03 ± 0.025 (concentration: 4mM); 1.05 ± 0.029 (concentration: 6mM); 1.03 ± 0.036 (concentration: 8mM); 1.04 ± 0.02 (concentration: 10mM).
Consider RAB39B (UniProt Q96DA2), for which the NP40-soluble protein abundance is, setting by setting: (concentration: 1mM) 1 ± 0.025; (concentration: 2mM) 0.934 ± 0.066; (concentration: 4mM) 0.996 ± 0.019; (concentration: 6mM) 0.9868 ± 0.0097; (concentration: 8mM) 0.986 ± 0.015; (concentration: 10mM) 0.954 ± 0.041.
Consider UniProt Q9Y2S0|Q9Y2S0-2|A0A0R4J2F3, for which the NP40-soluble protein abundance was found to be 1.03 ± 0.024 (concentration: 1mM); 1.06 ± 0.053 (concentration: 2mM); 1.08 ± 0.062 (concentration: 4mM); 1.02 ± 0.018 (concentration: 6mM); 1.03 ± 0.041 (concentration: 8mM); 1.07 ± 0.036 (concentration: 10mM).
With UniProt Q9H2H8|B8ZZ77|Q9H2H8-2, the NP40-soluble protein abundance (concentration: 1mM) was 1.04 ± 0.038; the NP40-soluble protein abundance (concentration: 2mM) was 1.04 ± 0.032; the NP40-soluble protein abundance (concentration: 4mM) stood at 1.04 ± 0.017; the NP40-soluble protein abundance (concentration: 6mM) was 0.998 ± 0.031; the NP40-soluble protein abundance (concentration: 8mM) came out at 1.02 ± 0.018; the NP40-soluble protein abundance (concentration: 10mM) turned out to be 1.03 ± 0.038.
As for UniProt Q9UGJ1|Q9UGJ1-2|H3BPU4, the NP40-soluble protein abundance came to 1.01 ± 0.037 (concentration: 1mM); 1.01 ± 0.024 (concentration: 2mM); 1.04 ± 0.05 (concentration: 4mM); 1 ± 0.028 (concentration: 6mM); 1 ± 0.091 (concentration: 8mM); 1.03 ± 0.08 (concentration: 10mM).
As to TIPIN (UniProt Q9BVW5), the NP40-soluble protein abundance reads like this: (concentration: 1mM) 0.948 ± 0.06; (concentration: 2mM) 1.04 ± 0.14; (concentration: 4mM) 0.933 ± 0.072; (concentration: 6mM) 0.928 ± 0.063; (concentration: 8mM) 0.911 ± 0.057; (concentration: 10mM) 0.929 ± 0.093.
Regarding DDX21 (UniProt Q9NR30), the NP40-soluble protein abundance (concentration: 1mM) amounted to 1.21 ± 0.11; the NP40-soluble protein abundance (concentration: 2mM) amounted to 1.25 ± 0.13; the NP40-soluble protein abundance (concentration: 4mM) is 1.39 ± 0.23; the NP40-soluble protein abundance (concentration: 6mM) stood at 1.55 ± 0.31; the NP40-soluble protein abundance (concentration: 8mM) is 1.66 ± 0.38; the NP40-soluble protein abundance (concentration: 10mM) is 1.78 ± 0.4.
Take UniProt Q9H6A9|Q9H6A9-2: the NP40-soluble protein abundance by setting is: (concentration: 1mM) 1.01 ± 0.016; (concentration: 2mM) 1.02 ± 0.027; (concentration: 4mM) 0.98826 ± 0.00019; (concentration: 6mM) 0.989 ± 0.028; (concentration: 8mM) 0.9847 ± 0.0089; (concentration: 10mM) 0.9795 ± 0.0059.
RBM27 (UniProt Q9P2N5): the NP40-soluble protein abundance came to 1.04 ± 0.021 (concentration: 1mM); 1.15 ± 0.062 (concentration: 2mM); 1.13 ± 0.05 (concentration: 4mM); 1.24 ± 0.12 (concentration: 6mM); 1.25 ± 0.11 (concentration: 8mM); 1.34 ± 0.16 (concentration: 10mM).
Take UniProt Q9NXR1|Q9NXR1-2|X5DR54: the NP40-soluble protein abundance (concentration: 1mM) was 0.994 ± 0.029; the NP40-soluble protein abundance (concentration: 2mM) stood at 1.07 ± 0.041; the NP40-soluble protein abundance (concentration: 4mM) turned out to be 1.01 ± 0.025; the NP40-soluble protein abundance (concentration: 6mM) is 0.978 ± 0.019; the NP40-soluble protein abundance (concentration: 8mM) came to 0.985 ± 0.026; the NP40-soluble protein abundance (concentration: 10mM) came to 0.9852 ± 0.0096.
NOB1 (UniProt Q9ULX3): the NP40-soluble protein abundance came out at 0.972 ± 0.013 (concentration: 1mM); 0.956 ± 0.027 (concentration: 2mM); 0.984 ± 0.042 (concentration: 4mM); 0.966 ± 0.023 (concentration: 6mM); 1 ± 0.043 (concentration: 8mM); 1 ± 0.047 (concentration: 10mM).
“UniProt Q96L91|Q96L91-2|Q96L91-3|Q96L91-5”: the NP40-soluble protein abundance is 1.03 ± 0.036 (concentration: 1mM); 1.09 ± 0.038 (concentration: 2mM); 1.05 ± 0.028 (concentration: 4mM); 1.05 ± 0.061 (concentration: 6mM); 1.03 ± 0.057 (concentration: 8mM); 1.1 ± 0.084 (concentration: 10mM).
